Experimental data: PubChem BioAssay AID686996 (Broad Institute, 2013)
Values joined by “and” are separate entries in the source; they are usually repeats but may differ in a detail not shown here. Equal values may be shown once. About 1,900 (0.54%) of roughly 350,000 compounds were called active.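 Rule for the calls: active = mean inhibition across replicates at least about 35%, with every replicate also reaching that limit (limit read from the data); inconclusive = only one of the two criteria met; inactive = neither criterion met.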 The entries come from a sample that favours actives as a whole. Some structures have more than one record in an assay (separate samples or runs), and their calls can disagree.

What follows are compounds tested against Caspase-6 (Homo sapiens) (UniProt P55212) (assay: human caspase-6 inhibitors, primary screen, biochemical, VEID-R110 fluorescence, single point, set 2 (AID 686996;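 note: 0% = median of neutral control wells and 100% = no fluorescence left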)). Conditions: purified caspase-6, Z-VEID-R110 cleavage fluorescence; at 12.5 µM; stronger effect = higher value.
Sequence of Caspase-6 (Homo sapiens) (P55212 24-179 limits assumed): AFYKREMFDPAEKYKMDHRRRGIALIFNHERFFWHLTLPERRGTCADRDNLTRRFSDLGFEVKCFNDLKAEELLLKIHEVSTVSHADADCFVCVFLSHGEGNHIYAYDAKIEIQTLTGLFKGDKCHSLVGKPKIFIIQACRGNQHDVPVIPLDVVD
Sequence of Caspase-6 (Homo sapiens) (P55212 194-293 limits assumed): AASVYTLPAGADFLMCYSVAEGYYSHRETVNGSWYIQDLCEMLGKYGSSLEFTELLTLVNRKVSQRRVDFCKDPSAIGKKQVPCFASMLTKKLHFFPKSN

Compound	inhibition
COCCNC(=O)CSc1nc(N)c(NC(=O)c2ccco2)c(=O)[nH]1	2.38% (inactive)
C[C@H]1CN([C@@H](C)CO)C(=O)Cc2cc(NS(=O)(=O)c3ccccc3)ccc2O[C@H]1CN(C)Cc1ccc(C(=O)Nc2ccccc2N)cc1	-0.988% (inactive)
COCC(=O)N1[C@@H](CO)[C@H](c2ccccc2)C12CN(C(=O)NC1CCCCC1)C2	-0.716% (inactive)
COCCNc1nc(Nc2ccccc2Cl)c2sc(-c3ccccc3)cc2n1	35.1% (active)
O=C(C1=C[C@@H](c2ccccc2)C[C@@H](OCCCCO)O1)N1CCN(Cc2ccccc2)CC1	-1.99% (inactive)
Cc1ccccc1NC(=O)CSC(=O)c1ccccc1	1.82% (inactive)
O=C(C[C@@H]1CC[C@@H]2[C@H](COC[C@H](O)CN2S(=O)(=O)c2ccccc2F)O1)NCc1ccccc1F	4.05% (inactive)
CCN=c1sc(C(=O)Nc2ccccc2)c(C)n1CC	67.5% (active)
O=C(CSc1nc(O)c(Cc2ccccc2)c(=O)[nH]1)Nc1nc2c(s1)CCCC2	9.11% (inactive)
Cc1noc(C)c1S(=O)(=O)N(C)C[C@H]1OCCCC[C@@H](C)Oc2ccc(NC(=O)C3CCCCC3)cc2C(=O)N([C@H](C)CO)C[C@@H]1C	-3.38% (inactive)
C=C1c2c(Cl)ccc(O)c2C(O)=C2C(=O)[C@]3(O)C(O)=C(C(N)=O)C(=O)[C@@H](N(C)C)[C@@H]3[C@@H](O)C12 (some centres undefined)	73.9% (active)
Cc1ccc(S(=O)(=O)/N=C2\C=C(NS(=O)(=O)c3ccc(C)cc3)C(=O)c3ccccc32)cc1	62.8% (active)
C[C@@H]1CN([C@@H](C)CO)S(=O)(=O)c2ccc(C3=CCCCC3)cc2O[C@@H]1CN(C)C(=O)CN(C)C	0.621% (inactive)
COc1ccc(-c2cc(=O)oc3cc(OCC(=O)N[C@@H](Cc4c[nH]c5ccccc45)C(=O)O)ccc23)cc1	5.8% (inactive)
Cc1cc(C)c(S(=O)(=O)NN=C2c3ccccc3[C@H]3Cc4csc[n+]4[C@@H]23)c(C)c1	85.1% (active)
N#CC1=C(N)Oc2c(ccc3cccnc23)C1c1ccncc1 (centres undefined)	3.1% (inactive)
O=C(Nc1ccc2c(c1)OCO2)C1CC1(Cl)Cl (centres undefined)	-1.32% (inactive)
CCCN1[C@H](C(=O)N[C@H](C)c2ccccc2)[C@@H](CO)[C@@H]2Cn3c(ccc(-c4ccccc4)c3=O)[C@@H]21	-1.76% (inactive)
CC(C(=O)Nc1ccc(O)c(C(=O)O)c1)N1C(=O)/C(=C/c2cccs2)SC1=S (centres undefined)	27.5% (inactive)
C[C@@H]1CN([C@@H](C)CO)C(=O)Cc2cc(NC(=O)CCN3CCOCC3)ccc2O[C@H]1CN(C)S(=O)(=O)c1ccccc1	-0.675% (inactive)
CC(C)c1ccc(C=NNc2ccc([N+](=O)[O-])cn2)cc1	-4.08% (inactive)
CC(C)NC(=O)N(C)C[C@H]1Oc2ncc(C#CC3CC3)cc2C(=O)N([C@H](C)CO)C[C@@H]1C	-0.116% (inactive)
O=C(NC1=CC(=O)c2ccccc2C1=O)c1ccccc1	1.17% (inactive)
COc1ccc(Cl)cc1NC(=O)CCS(=O)(=O)c1cc2c(cc1C)NC(=O)CO2	0.689% (inactive)
CCOc1ccc(C(=O)NCC(=O)N2CCCCCCC2)cc1OCC	-0.226% (inactive)

Compound	inhibition
COc1ccc(Cl)cc1N(CC(=O)N1CCCCC1)S(C)(=O)=O	5.56% (inactive)
O=C(Cn1cnc2ccccc21)N/N=C/c1ccco1	1.45% (inactive)
CCC(=O)N1[C@H](C(=O)OC)[C@@H](CO)[C@@H]2Cn3c(ccc(-c4cccc(F)c4)c3=O)[C@@H]21	-0.171% (inactive)
C[C@@H]1CN([C@H](C)CO)C(=O)Cc2cc(NC(=O)NC3CCCCC3)ccc2O[C@H]1CN(C)S(=O)(=O)c1ccc(Cl)cc1	0.436% (inactive)
COc1ccc(NC(=O)O[C@H]2[C@H](OC(=O)Nc3ccc4c(c3)OCO4)[C@@H](OC(=O)Nc3ccc4c(c3)OCO4)[C@@H](OC)O[C@@H]2CO)cc1	-3.42% (inactive)
CCOC(=O)c1ccc(NC(=O)c2c(NCc3ccccc3)[nH]c(=O)[nH]c2=O)cc1	0.97% (inactive)
N#CC1=C(N)Oc2[nH]c(=S)[nH]c(=O)c2C12C(=O)Nc1ccccc12 (centres undefined)	45.4% (active)
C[C@@H]1CN([C@@H](C)CO)C(=O)c2cc(NS(=O)(=O)c3ccc(Cl)cc3)ccc2O[C@H]1CN(C)S(=O)(=O)c1cn(C)cn1	-0.705% (inactive)
C[C@H]1CN([C@@H](C)CO)C(=O)Cc2cc(NS(=O)(=O)c3ccccc3)ccc2O[C@@H]1CN(C)Cc1ccc(C(=O)Nc2ccccc2N)cc1	39.7% (active)
O=C1C(Cl)=C(Oc2ccccc2)C(=O)c2ccccc21	4.78% (inactive)
CCO[C@H]1OC(C(=O)N2CCOCC2)=C[C@@H](c2ccc3c(c2)OCO3)[C@@H]1CCCO	38.4% (active) and 1.81% (inactive)
O=C(c1snnc1-c1ccccc1)N1CCOCC1	-0.096% (inactive)
COc1ccc2c3c(n(C)c2c1)[C@H](CO)N(CC1CCCCC1)CC31CCN(Cc2nccs2)CC1	-2.93% (inactive)
CCNc1ccc(C(=O)OCC(=O)N2c3ccccc3NC(=O)C2(C)C)cc1[N+](=O)[O-]	-5.89% (inactive)
CCO[C@@H]1OC(C(=O)N2CCOCC2)=C[C@H](C)[C@H]1CCCO	-0.276% (inactive)
C[C@@H]1CN([C@H](C)CO)C(=O)c2c(c3ccccc3n2C)-c2ccccc2CO[C@H]1CN(C)S(=O)(=O)c1ccccc1F	-0.557% (inactive)
CC(C)n1ncc2c(C(=O)NCc3ccccc3CN(C)C)cc(C3CC3)nc21	-1.64% (inactive)
COc1ccc(NC(=O)Nc2ccc3c(c2)C(=O)N([C@@H](C)CO)C[C@@H](C)[C@@H](CN(C)S(=O)(=O)c2ccc(C)cc2)OCCCC[C@H](C)O3)cc1	-2.65% (inactive)
C[C@H]1CN([C@@H](C)CO)C(=O)c2cc(-c3ccncc3)cnc2O[C@@H]1CN(C)C(=O)c1cccc(F)c1	1.35% (inactive)
Cc1cc(/C=C2/SC(=O)N(CC(=O)N3CCCC3)C2=O)c(C)n1C	1.51% (inactive)
Cc1cc(C=O)c(C)n1-c1ccc(NC2CCCCC2)c([N+](=O)[O-])c1	-0.869% (inactive)
O=C(NNC(=O)c1cc(S(=O)(=O)N2CCCCC2)ccc1Cl)c1ccccc1O	0.767% (inactive)
Cc1cccc(-c2ccc(C3[C@@H]4CN(C(=O)Nc5ccc(C(F)(F)F)cc5)C[C@H]3N4)cc2)c1 (some centres undefined)	17.5% (inactive) and -2.54% (inactive)
CCO[C@H]1OC(C(=O)N2CCCCCCC2)=C[C@@H](c2ccc(C(F)(F)F)cc2)[C@@H]1CCCO	-1.98% (inactive) and 3.38% (inactive)
